# Assay results as given in PubChem BioAssay.
# Records with an inconclusive call do not appear. Activity calls are given as the source filed them. Unless noted, no stated cut-off is given here; in the data, active means inhibition above about 80%; inactive means the rest.
# How the values were obtained:
# [1] = viability loss in pontine glioma line – cell-based, SU-DIPG-XIII, MIPE5.0, CellTiter-Glo, qHTS, dose response (AID 1347064; cut-off not given, nearly all actives have AC50 up to about 23 µM;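 on AC50: cells exposed to compound for 48 hours before the viability read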); conditions: CellTiter-Glo ATP luminescence
# [2] = growth inhibition of DIPG cells – cell-based, MIPE5.0 library, qHTS (AID 1347068; cut-off not given, nearly all actives have IC50 up to about 30 µM); conditions: SU-DIPG-XXV viability
# [3] = growth inhibition, single agent or in combination, cell-based, chromothripsis tumors, cisplatin or BGB combos (AID 1671449); conditions: LFS_MB_P medulloblastoma cells;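 further: cells exposed for 96 hours; 0% = vehicle DMSO and 100% = killing by high DMSO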
# [4] = growth inhibition, single agent and combos, cell-based, chromothripsis tumors, cisplatin or BGB combos (AID 1671450); conditions: HDN33 neuroblastoma cells, stronger effect = higher value;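 further: cells exposed to compound for four days; 0% = vehicle DMSO and 100% = cell killing by high DMSO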
# [5] = growth inhibition, single agents and combos, ICB984, cell-based, cisplatin or BGB combos, synergistic combos for chromothripsis tumors (AID 1671451; call rule not given here;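 further: cells exposed for 96 hours before readout; 0% = vehicle DMSO and 100% = killing by high DMSO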); conditions: ICB984 medulloblastoma cells, drug combinations, stronger effect = higher value
# [6] = growth inhibition, single agents and combos, LFS_MB_1R, cell-based, cisplatin or BGB combos, synergistic combos for chromothripsis tumors (AID 1671452); conditions: LFS_MB_1R medulloblastoma cells, stronger effect = higher value;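 further: cells exposed for 96 hours before readout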
# [7] = growth inhibition, single agents and combos, HTB85, cell-based, BGB or cisplatin IC20 combos, synergistic combos for chromothripsis tumors (AID 1671453); conditions: HTB85 osteosarcoma cells, drug combinations, stronger effect = higher value;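 further: cells exposed for 96 hours before readout; 0% = vehicle DMSO and 100% = high DMSO killing control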
# [8] = growth inhibition, single agents and combos, CRL2098, cell-based, BGB or cisplatin IC20 combos, synergistic combos for chromothripsis tumors (AID 1671454); conditions: CRL2098 osteosarcoma cells, drug combinations, stronger effect = higher value;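 further: cells exposed for 96 h before readout; 0% = vehicle DMSO and 100% = killing by high DMSO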
# [9] = growth inhibition, single agents and combos, HD-MB03, cell-based, BGB or cisplatin IC20 combos, synergistic combos for chromothripsis tumors (AID 1671455; in the data active means inhibition above about 83%;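 further: 0% = vehicle DMSO and 100% = high DMSO as cytotoxic control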); conditions: HD-MB03 medulloblastoma cells, stronger effect = higher value
# [10] = growth inhibition, single agents and combos, UWB1.289, cell-based, BGB or cisplatin combos, synergistic combos for chromothripsis tumors (AID 1671456); conditions: UWB1.289 ovarian carcinoma cells, stronger effect = higher value;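 further: cells exposed to compound for four days; 0% = vehicle DMSO and 100% = killing by high DMSO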
# [11] = growth inhibition, single agents and combos, LFS_MB_2R, cell-based, cisplatin combos, synergistic combos for chromothripsis tumors (AID 1671457); conditions: LFS_MB_2R medulloblastoma cells, stronger effect = higher value;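 further: cells exposed to compound for four days before readout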
# [12] = growth inhibition, MDA-MB-436, cell-based, BGB or cisplatin combos, synergistic combos for chromothripsis tumors (AID 1671458; call rule not given here;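 further: cells exposed for 96 hours; 0% = vehicle DMSO and 100% = killing by high DMSO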); conditions: MDA-MB-436 breast carcinoma growth inhibition, drug combinations, stronger effect = higher value
# [13] = UWB1.289_BRCA1 ovarian cancer growth, cell-based, BGB or cisplatin combinations (AID 1671459); conditions: UWB1.289 BRCA1 ovarian carcinoma, drug combinations, stronger effect = higher value
# [14] = drug combination toxicity in non-malignant astrocytes – cell-based, BGB or cisplatin IC20 combos, cytotoxicity control for chromothriptic childhood tumor combination screen (AID 1671460); conditions: Human astrocytes, viability inhibition, drug combinations, at 0.5 µM, stronger effect = higher value;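 further: cells exposed to compounds for 96 hours before viability readout; 0% = vehicle and 100% = killing control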
# [15] = BT084 cell growth, single and combined drugs, ICGC_MB145, cisplatin and BGB IC40 combos (AID 1671461); conditions: BT084 medulloblastoma cells, drug combinations, stronger effect = higher value;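 further: cells exposed to drugs for 96 hours; 0% = vehicle DMSO and 100% = high DMSO full killing control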
# [16] = RCMB18 cell growth, single agent and combined, cisplatin and BGB IC40 combos (AID 1671462); conditions: RCMB18 medulloblastoma cells, stronger effect = higher value;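 further: cells exposed to compound for four days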
# [17] = CRL1545 cell growth, single agent and combined, cisplatin and BGB IC20 combos (AID 1671464); conditions: CRL1545 osteosarcoma cells, stronger effect = higher value;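 further: cells exposed to compound for 96 hours before readout; 0% = vehicle DMSO and 100% = high DMSO killing control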
# [18] = viability loss in pontine glioma line – cell-based, SU-DIPG-XXV, MIPE5.0, CellTiter-Glo, qHTS, dose response (AID 1347065; cut-off not given, nearly all actives have AC50 up to about 26 µM;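 further: cells exposed to compound for 48 hours before ATP readout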); conditions: CellTiter-Glo ATP luminescence
# [19] = growth inhibition of DIPG cells – cell-based, MIPE4.0 library, CellTiter-Glo luminescence, qHTS (AID 1347066; cut-off not given, nearly all actives have AC50 up to about 30 µM;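 further: cells exposed to compound for 48 hours before readout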); conditions: SU-DIPG-VI viability, CellTiter-Glo ATP luminescence
# [20] = JHH-DIPG-1 glioma cell viability, MIPE5.0 library, CellTiter-Glo luminescence, qHTS (AID 1347067; cut-off not given, nearly all actives have AC50 up to about 26 µM;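 further: cells exposed to compound for 48 hours before readout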); conditions: JHH-DIPG-1 glioma viability, CellTiter-Glo ATP luminescence
# [21] = measured here: combination with BGB IC40, at 0.05 µM
# [22] = measured here: with BGB IC20 combination, at 0.5 µM
# [23] = measured here: with cisplatin IC20 combination, at 0.5 µM
# [24] = measured here: combination with cisplatin, at 0.5 µM
# [25] = measured here: combination with cisplatin, at 5 µM
structure (smiles),measurement,setting,value
O=c1[nH]c([C@@H]2CCCN2)nc2c1oc1ccc(Cl)cc12,AC50,[1],20.9 µM (active)
same,outcome,[2],inactive
same,inhibition,"[3]; at 0.5 µM, stronger effect = higher value",-0.05% (inactive)
same,inhibition,"[3]; measured here: combination with BGB IC20, at 0.005 µM",-31.4%
same,inhibition,"[3]; measured here: combination with BGB IC40, at 0.005 µM",94.4%
same,inhibition,[3]; [21],-14%
same,inhibition,"[3]; measured here: combination with cisplatin, at 0.5 µM, stronger effect = higher value",64.5%
same,inhibition,"[3]; measured here: combination with cisplatin, at 5 µM, stronger effect = higher value",-16.4%
same,inhibition,"[4]; BGB combo, at 5 µM",1.11%
same,inhibition,[4]; at 0.5 µM,-21.3% (inactive)
same,inhibition,"[4]; cisplatin combo, at 5 µM",-6.62%
same,inhibition,[4]; [22],-15.4%
same,inhibition,[4]; [23],-18.8%
same,inhibition,"[4]; single agent, at 5 µM",3.38%
same,inhibition,"[5]; BGB IC20 combo, at 0.005 µM",-39.5%
same,inhibition,"[5]; BGB IC40 combo, at 0.005 µM",-26.9%
same,inhibition,"[5]; BGB IC40 combo, at 0.05 µM",-16.5%
same,inhibition,[5]; at 0.5 µM,-16.4% (inactive)
same,inhibition,"[5]; cisplatin combo, at 0.05 µM",-22.5%
same,inhibition,"[5]; cisplatin combo, at 0.5 µM",-15.6%
same,inhibition,"[5]; cisplatin combo, at 5 µM",4.34%
same,inhibition,"[5]; measured here: 5 uM single agent, at 5 µM",-19.5%
same,inhibition,[6]; at 0.5 µM,-31% (inactive)
same,inhibition,[6]; [21],-29.1%
same,inhibition,[6]; [24],-68.3%
same,inhibition,[6]; [25],-10.2%
same,inhibition,[7]; at 0.5 µM,-12.9% (inactive)
same,inhibition,"[7]; measured here: with BGB IC20, at 0.5 µM",-9.31%
same,inhibition,"[7]; measured here: with BGB IC20, at 5 µM",-19.7%
same,inhibition,"[7]; measured here: with cisplatin IC20, at 0.5 µM",-5.61%
same,inhibition,"[7]; measured here: with cisplatin IC20, at 5 µM",-2.34%
same,inhibition,"[7]; single agent, at 5 µM",-2.45%
same,inhibition,[8]; at 0.5 µM,-86.2% (inactive)
same,inhibition,"[8]; measured here: combination with BGB at IC20, at 0.5 µM",-77.4%
same,inhibition,"[8]; measured here: combination with cisplatin at IC20, at 0.5 µM",-117%
same,inhibition,[9]; at 0.5 µM,-12.2% (inactive)
same,inhibition,"[9]; measured here: combo with BGB at IC20, at 0.5 µM",-2.56%
same,inhibition,"[9]; measured here: combo with cisplatin at IC20, at 0.5 µM",-27.5%
same,inhibition,[10]; at 0.5 µM,-17.8% (inactive)
same,inhibition,"[10]; measured here: inhibition with BGB combination, at 0.05 µM",-12.3%
same,inhibition,"[10]; measured here: inhibition with cisplatin combination, at 0.05 µM",-25.4%
same,inhibition,[11]; at 0.5 µM,-16% (inactive)
same,inhibition,[11]; [24],-22.2%
same,inhibition,[11]; [25],-24.3%
same,inhibition,[12]; at 0.5 µM,-35% (inactive)
same,inhibition,"[12]; measured here: BGB combination, at 0.5 µM",-39.6%
same,inhibition,"[12]; measured here: BGB combination, at 5 µM",-62.1%
same,inhibition,"[12]; measured here: cisplatin combination, at 0.5 µM",-52.2%
same,inhibition,"[12]; measured here: cisplatin combination, at 5 µM",-71.9%
same,inhibition,"[13]; BGB combination, concentration series, at 5 µM",-4.02%
same,inhibition,[13]; at 0.5 µM,-15.4% (inactive)
same,inhibition,"[13]; cisplatin combination, concentration series, at 5 µM",-5.14%
same,inhibition,[14],1.64% (inactive)
same,inhibition,[14]; measured here: combo with BGB IC20,11.1%
same,inhibition,[14]; measured here: combo with cisplatin IC20,-0.305%
same,inhibition,[15]; at 0.5 µM,18.2% (inactive)
same,inhibition,"[15]; cisplatin combination, at 0.5 µM",0.765%
same,inhibition,"[15]; cisplatin combination, at 5 µM",-129%
same,inhibition,"[15]; measured here: BGB IC40 combination 0.05 uM, at 0.05 µM",-10.1%
same,inhibition,"[15]; single agent, at 5 µM",7.55%
same,inhibition,[16]; at 0.5 µM,-15.8% (inactive)
same,inhibition,"[16]; cisplatin combo, at 5 µM",-8.27%
same,inhibition,"[16]; measured here: BGB IC40 combination, at 0.05 µM",3.23%
same,inhibition,[16]; [24],-15.3%
same,inhibition,"[16]; single agent, at 5 µM",-12.8%
same,inhibition,[17]; at 0.5 µM,-44.6% (inactive)
same,inhibition,[17]; [22],-65.7%
same,inhibition,[17]; [23],-36.2%
same,inhibition,"[17]; single agent, at 0.05 µM",-56%
same,inhibition,"[17]; single agent, at 5 µM",-51.5%
CN1CCC(COc2cnc(-c3cccc(Cn4nc(-c5cccc(C#N)c5)ccc4=O)c3)nc2)CC1,AC50,[18],26.3 µM (active)
same,outcome,[19],inactive
same,AC50,[20],29.5 µM (active)
O=C(c1c(F)ccc(NS(=O)(=O)N2CC[C@@H](F)C2)c1F)c1c[nH]c2ncc(-c3cnc(C4CC4)nc3)cc12,AC50,[18],10.5 µM (active)
CSC[C@H]1CN(Cc2c[nH]c3c(N)ncnc23)C[C@@H]1O,outcome,[1],inactive
same,outcome,[20],inactive
same,outcome,[2],inactive
